LYPLA1 counter – LYPLA1 inhibitors, primary screen, counter-screen for PME1 inhibitor project, biochemical, fluorescence polarization, FP-Rh probe ABPP; inhibition, % at 5.9 µM; Acyl-protein thioesterase 1 (Homo sapiens), O75608; recombinant LYPLA1; actives 0.16% (n = 320,000);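 active means inhibition above the mean of all tested compounds plus 3 SD, set per campaign, cut at about 14% in these data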;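 further: inhibitors block serine hydrolase probe labeling of LYPLA1 so polarization falls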
Target sequence (O75608 whole entry, looked up): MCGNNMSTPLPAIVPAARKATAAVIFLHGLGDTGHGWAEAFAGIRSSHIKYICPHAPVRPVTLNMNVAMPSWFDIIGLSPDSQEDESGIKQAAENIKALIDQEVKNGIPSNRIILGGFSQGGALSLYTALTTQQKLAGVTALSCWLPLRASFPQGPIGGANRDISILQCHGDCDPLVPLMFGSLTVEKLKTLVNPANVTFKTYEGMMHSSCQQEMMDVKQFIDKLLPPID
PP5 primary – PP5 phosphatase inhibitors, primary screen, biochemical, fluorescence; Serine/threonine-protein phosphatase 5 (Homo sapiens), P53041; purified PP5c, OMFP substrate fluorescence; inhibition, % at 6.7 µM; actives 0.18% (n = 320,000); AID 1987, 2009;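 active means inhibition above the campaign's mean inhibition across all tested compounds plus 3 SD, cut at about 9.5% in these data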
PP1 counter – PP1-alpha phosphatase inhibitors, primary screen, counter-screen for PP5 inhibitor project, biochemical, fluorescence, OMFP substrate, single point; Serine/threonine-protein phosphatase PP1-alpha catalytic subunit (Homo sapiens), P62136; purified PP1alpha; inhibition, % at 6.7 µM; actives 0.9% (n = 320,000);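 active means inhibition above the mean inhibition of all tested compounds plus 3 SD, computed separately for each screening campaign, cut at about 15% in these data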
Fam108B counter – mouse Fam108B serine hydrolase inhibitors, primary screen, counter-screen for RBBP9 inhibitor project, biochemical, fluorescence polarization; AID 1947, 2009; inhibition, % at 9.51 µM; actives 0.33% (n = 300,000); recombinant Fam108B, FP-Rh probe fluorescence polarization;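 active means inhibition above the screen mean inhibition plus 3 SD, computed separately per campaign, cut at about 18% in these data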;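 further: inhibitors lower polarization as less probe binds the enzyme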
LYPLA2 counter – LYPLA2 inhibitors, primary screen, counter-screen for PME1 inhibitor project, biochemical, fluorescence polarization, FP-Rh probe ABPP. inhibition, % at 5.9 µM. recombinant LYPLA2. actives 0.38% (n = 320,000);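 active means inhibition above the screen-wide mean plus 3 SD, limit set per campaign, cut at about 26% in these data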
Target sequence (O95372 whole entry, looked up): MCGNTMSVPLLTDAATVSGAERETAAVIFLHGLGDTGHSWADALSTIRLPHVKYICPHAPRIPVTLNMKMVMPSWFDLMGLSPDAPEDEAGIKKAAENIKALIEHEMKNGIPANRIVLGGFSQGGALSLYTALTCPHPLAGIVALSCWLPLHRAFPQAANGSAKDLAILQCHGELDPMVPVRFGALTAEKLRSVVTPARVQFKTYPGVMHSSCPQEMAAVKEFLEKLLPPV
PME-1 inh – PME-1 inhibitors via competitive probe labeling, primary screen, biochemical, fluorescence polarization, FP-Rh probe, HTS; Protein phosphatase methylesterase 1 (Homo sapiens), Q9Y570; actives 0.53% (n = 320,000); inhibition, % at 5.9 µM; AID 2130, 2009; recombinant PME-1;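 active means inhibition above the campaign mean of all compounds plus 3 SD, cut at about 26% in these data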;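 further: competitive labeling of PME-1 active site by serine hydrolase directed probe; inhibitors block probe labeling so polarization falls and inhibition rises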
Hits are given with their value; . = inactive; / = no result given. The list is not random: actives were taken first. Their share in the collection is about 1.8%.

SMILES | LYPLA1 counter | PP5 primary | PP1 counter | Fam108B counter | LYPLA2 counter | PME-1 inh
COc1ccc(S(=O)(=O)N2CCC(C(=O)NCC3CC3)CC2)cc1 | . | . | . | . | . | .
COc1ccc(NC(=O)C2CCN(C(=O)c3cccs3)CC2)cc1OC | . | . | . | . | . | 32
COc1ccc(C(=O)OCc2c(F)cccc2Cl)cc1S(=O)(=O)N1CCOCC1 | . | . | . | / | . | .
COc1ccccc1Nc1nc(-c2sc(NC(=O)c3ccc([N+](=O)[O-])cc3)nc2C)cs1 | . | . | . | 25 | . | .
CCN1C(=O)c2cccc3c(NS(=O)(=O)c4ccc(NC(C)=O)cc4)ccc1c23 | . | . | . | . | . | .
O=C1c2cccc3c([N+](=O)[O-])ccc(c23)C(=O)N1c1ccc(Cl)cn1 | . | . | . | . | . | 28
Nc1c(S(=O)(=O)c2cccs2)c2nc3ccccc3nc2n1/N=C/c1cccc(O)c1 | . | . | . | . | . | .
COc1ccccc1-c1nnc(SCC(=O)c2ccc(C3CCCCC3)cc2)n1Cc1ccco1 | . | . | 17 | . | . | .
COc1ccc(CC(=O)Nc2cccc(-c3nnc(-c4cccc(C)c4)o3)c2)cc1OC | . | . | . | . | . | .
Cc1cccc(OCCCN2C(=O)C(=O)c3cc(C)ccc32)c1 | . | . | 16 | . | . | .
Fc1cccc2sc(Nc3nc4cc5c(cc4s3)OCCO5)nc12 | . | . | . | . | . | 67
O=C(N/N=C/c1c[nH]c2ccccc12)c1sc2ccccc2c1Cl | . | . | . | . | . | 33
CCCCn1c(-c2cccc3ccccc23)nc2cc3[nH]c(=O)c(C(C)C)nc3cc21 | . | . | 16.0 | . | . | .
Cc1ccccc1C1=NC(C(F)(F)F)(C(F)(F)F)c2c(n(C)c(=O)n(C)c2=O)N1 | . | . | . | . | . | .
CCCn1c(N)c(C(=O)CSc2nc(C)cs2)c(=O)[nH]c1=O | . | . | . | . | . | .
COc1cccc(/C=N/Nc2snc(SC)c2C#N)c1 | . | . | . | . | . | .
O=C(Nc1cccc(-c2cnc3ccccc3n2)c1)C1CC(=O)N(c2ccccc2)C1 (stereo unspecified) | . | . | . | . | . | .
Cc1ccc(S(=O)(=O)N(Cc2ccc(C(F)(F)F)cc2)C(=O)N2CCN(C)CC2)cc1 | . | . | . | . | . | .
COc1cc(Cl)cc(/C=C/c2ccc3cccc(O)c3n2)c1OC | . | . | . | . | . | .
Cc1ccc(C(C(=O)NC2CCCCC2)N2CCCC2)cc1 (stereo unspecified) | . | . | 17 | . | . | .
CCOc1ccc(NC(=O)c2c[nH]n3c(=O)cc(C4CCN(C(=O)OC(C)(C)C)CC4)nc23)cc1 | . | . | 16 | . | . | .
CSc1nc(C(=O)N2CCCC(Nc3ccc(C)c(C)c3)C2)cs1 (stereo unspecified) | . | . | . | . | . | .
COc1ccc(C(=O)N/N=C(\N)c2cc3ccccc3oc2=O)cc1 | . | . | . | . | . | .
CNC(=O)C(=O)Nc1cc2c3c(c1)CCN3C(=O)CC2 | . | . | . | . | . | .
Cc1cccc(OCCN2C(=O)c3ccccc3C2=O)c1 | . | . | . | . | . | .
SMILES | LYPLA1 counter | PP5 primary | PP1 counter | Fam108B counter | LYPLA2 counter | PME-1 inh
O=C(Nc1nc(-c2ccccn2)cs1)c1ccco1 | . | . | 16 | . | . | .
Cc1cc(C)c(C#N)c(SCc2c(F)cccc2[N+](=O)[O-])n1 | . | . | . | . | 34.3 | .
Cc1ccc(Nc2c([N+](=O)[O-])ccc3c2=NC2(CCCCC2)N=3)cc1 | . | . | . | . | . | 31.2
COC(=O)c1ccc(CN2CCCC(C(=O)c3ccccc3OC)C2)cc1 (stereo unspecified) | . | . | . | . | . | .
CCCCCCn1c(=O)[nH]c2nc3cc(N)ccc3nc2c1=O | . | . | . | . | . | 30
O=C(COc1ccc2ccccc2c1)Nc1ccc(S(=O)(=O)N2CCCCCC2)cc1 | . | . | 17.0 | . | . | .
CC(C)CNS(=O)(=O)c1ccc(S(=O)(=O)N2CCC3(CC2)OCCO3)cc1 | . | . | . | . | . | .
O=C(NNc1ccccc1[N+](=O)[O-])Nc1ccc(F)cc1 | . | . | . | . | . | .
COc1cc(C2C3CN(C)CC=C3C(C#N)=C(N)C2(C#N)C#N)ccc1OC(C)C (stereo unspecified) | . | . | . | . | . | .
O=C(CN(c1ccccc1)S(=O)(=O)c1ccc(Cl)cc1)Nc1cccnc1 | . | . | . | . | . | .
COc1ccc(Cl)cc1NC(=O)CN(C)C(=O)c1cc2c(s1)CCC(C)C2 (stereo unspecified) | . | . | . | . | . | .
COc1ccc(/C(C)=C2/SC(=S)N(CCC(=O)O)C2=O)cc1 | . | . | . | . | . | 27
CCCCCN(C(=O)CCC(=O)OCC(=O)c1c(C)cc(C)cc1C)c1c(N)n(CCCC)c(=O)[nH]c1=O | . | . | . | . | . | .
Cc1cccc(NC(=O)CN2CCN(C(=O)c3oc4c(Cl)cccc4c3C)CC2)c1C | . | . | . | / | . | .
Nc1[nH]n2c(=O)c3c(nc2c1N=Nc1ccc(Cl)cc1)CCCC3 | . | . | . | . | . | .
CC(=O)Nc1cccc(NC(=O)c2cc(-c3cccnc3)nc3ccc(Br)cc23)c1 | . | . | . | . | . | .
Fc1cc(F)c2nc(Nc3nc4cc5c(cc4s3)OCO5)sc2c1 | . | . | . | . | . | 49
O=C(CN1C(=O)c2ccccc2C1=O)NC1CCC(O)CC1 (stereo unspecified) | . | . | . | / | . | .
CCOC(=O)C1=C(COC(=O)CNC(=O)c2ccc(Cl)cc2Cl)NC(=O)NC1C (stereo unspecified) | . | . | . | . | . | .
O=C1Nc2ccccc2/C1=N\N=C\C1=C(N2CCOCC2)C(=C\c2ccccc2)/CC1 | . | . | . | . | . | 31
COc1ccc(C2C(C(=O)c3ccco3)=C(O)C(=O)N2c2nnc(C)s2)cc1OC (stereo unspecified) | . | . | . | . | . | .
CC(C)CC(=O)Nc1nnc(S(=O)(=O)Nc2ccccc2)s1 | . | . | . | . | . | .
COc1cc(/C=N/NC(=O)C(Cc2c[nH]c3ccccc23)NC(=O)OCc2ccccc2)cc([N+](=O)[O-])c1O (stereo unspecified) | . | . | . | . | . | 29
Cc1ccc(-c2cc(C(=O)N/N=C/C=C/c3ccccc3)n[nH]2)s1 | . | . | 15 | . | . | .
O=C(OCCN(C1=NS(=O)(=O)c2ccccc21)c1ccc(Cl)cc1)c1ccco1 | . | . | . | . | . | 27
Cc1cc(C(=O)COC(=O)CC2Sc3ccccc3NC2=O)c(C)n1-c1ccc(Br)cc1 (stereo unspecified) | . | . | 17 | . | . | .

Compound activity deposited in PubChem BioAssay by The Scripps Research Institute Molecular Screening Center.
